Screens (PubChem)
SENP6 inh = inhibitors of human SENP6 protease. Q9GZR1. Recombinant SENP6 catalytic domain, aminoluciferin luminescence. inhibition, % at 10 µM. 1.8% of 330,000 active. AID 2599;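 active = inhibition above about 50% at the single tested dose, limit read from the data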
TRAIL sens C8 = caspase-8 TRAIL sensitization. AID 624354. inhibition (viability loss, TRAIL sensitization), % at 10 µM. 1% of 360,000 active. NB7+C8 cells + TRAIL, ATPlite viability luminescence;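 active = compounds causing at least 50% loss of cell viability in the single-dose screen, relative to plate controls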
SENP7 block = inhibitors of human SENP7 protease; 1.5% of 330,000 active; Q9BQF6; recombinant SENP7, Z-RLRGG-aminoluciferin luminescence, 40 min; inhibition, % at 5 µM;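 active = inhibition above about 50% at the single test dose, limit read from the data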
Target sequence (Q9BQF6 706-1050 limits assumed): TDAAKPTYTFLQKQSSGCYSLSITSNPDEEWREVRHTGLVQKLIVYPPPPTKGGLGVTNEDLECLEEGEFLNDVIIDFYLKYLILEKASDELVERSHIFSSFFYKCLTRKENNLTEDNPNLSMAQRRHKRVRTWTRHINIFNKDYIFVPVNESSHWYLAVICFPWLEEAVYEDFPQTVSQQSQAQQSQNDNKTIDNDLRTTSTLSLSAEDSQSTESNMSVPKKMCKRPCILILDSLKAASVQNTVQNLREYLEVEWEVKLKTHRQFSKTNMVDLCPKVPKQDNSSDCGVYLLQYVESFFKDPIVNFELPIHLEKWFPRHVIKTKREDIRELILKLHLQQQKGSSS
PPC-1+TRAIL kill = kills PPC-1 cancer cells in the presence of TRAIL | PPC-1 cells + TRAIL, ATPLite viability luminescence | cell killing (% activity), % at 4 µM or 5 µM | 0.41% of 220,000 active;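 active = cell killing above 50% in the first pass at 4 µM, then a duplicate retest at 5 µM averaging 50% or more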
SENP8 block-1 = inhibitors of human SENP8 protease. Q96LD8. inhibition, % at 10 µM. 1.2% of 330,000 active. purified SENP8, Z-RLRGG-aminoluciferin cleavage, luminescence; in the data active = inhibition above about 50%
SENP8 block-2 = blocks human SENP8 cleavage of Nedd8 substrate | recombinant SENP8, Nedd8 substrate fluorescence | inhibition, % at 20 µM | 0.64% of 360,000 active | AID 602440; in the data active = inhibition mostly above about 40%, no sharp cut-off; inactive = mostly below about 27%
PPC-1 tox = PPC-1 cell cytotoxicity. PPC-1 viability, ATPlite luminescence, overnight. AID 1447. cytotoxicity, % at 5 µM. shares compounds with PPC-1+TRAIL kill. 50% of 1,200 active;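 active = reconfirmed compounds whose average cytotoxicity reaches 50% or more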
Of the large screens only hits and unclear results are named; the others gave an inactive call (follow-up assays come after a bar, where shown). An excerpt weighted towards active compounds, which were near 3% of everything screened.

Cc1c(Cl)cccc1NC(=O)CCN1C(=O)NC(C)(C)C1=O	none (no result: PPC-1+TRAIL kill)
NC1=NC(=Nc2ccc(Cl)cc2)c2ccccc21	none
COCCn1c(C)cc(/C=C2/SC(=O)N(C(C)C(=O)OC)C2=O)c1C (stereo unspecified)	TRAIL sens C8 62.6, PPC-1+TRAIL kill 53.0 | PPC-1 tox inactive
O=C(OCC(=O)N1CCCC1=O)c1cc2ccccc2o1	none (no result: PPC-1+TRAIL kill)
Nc1nc2ccccc2n1C(=O)c1ccco1	none (no result: SENP6 inh, SENP7 block, SENP8 block-1)
COc1ccc(C(=O)N=c2sccn2C)cc1	none
CN(C(=O)c1ccc2c(c1)OCO2)C1(C(=O)NC2CCCC2)CCCCC1	none | PPC-1 tox inactive
O=C(CSc1ncn[nH]1)Nc1nc(-c2ccccc2)cs1	none | PPC-1 tox inactive
Cc1cc(/C=N/Nc2nc(N)ncc2[N+](=O)[O-])c(C)n1-c1ccccc1F	SENP6 inh 101.9, SENP7 block 94.5, PPC-1+TRAIL kill 76.4, SENP8 block-1 94.9 (no result: TRAIL sens C8, SENP8 block-2) | PPC-1 tox 77.4
Cc1ccc(CC(=O)OC(C)C(=O)NC2CCCCC2C)cc1C (stereo unspecified)	none (no result: PPC-1+TRAIL kill)
COCCCNc1nc2c(-c3ccc(Cl)cc3)nnn2c2ccccc12	none
O=C(NC1=NCCS1)c1cc(-c2ccc(F)cc2)nc2ccccc12	none
C[C@@H]1CN(S(=O)(=O)C(C)(C)C)[C@H](CCO)/C1=C\c1ccccc1	none (no result: SENP6 inh, SENP7 block, PPC-1+TRAIL kill, SENP8 block-1)
Clc1ccc(Cn2ncc3c(N4CCCCC4)ncnc32)cc1	none
COc1ccc(NC(=O)c2ccc(N3C(=O)C4CC=C(C)CC4C3=O)cc2)c(OC)c1 (stereo unspecified)	none (no result: PPC-1+TRAIL kill)
CCOC(=O)Cc1csc(NC(=S)NC(=O)c2ccccc2)n1	none
CN(CC(=O)Nc1ccccc1Cl)C(=O)COC(=O)/C=C/c1cccc(C(F)(F)F)c1	none (no result: PPC-1+TRAIL kill)
O=C(O)CSc1nnc(NC(=O)c2ccc3c(c2)OCO3)s1	TRAIL sens C8 73.9, PPC-1+TRAIL kill 65.7 | PPC-1 tox 67.1
CC(=NOC(=O)c1ccc(I)cc1)c1nccs1	none (no result: SENP6 inh, SENP7 block, PPC-1+TRAIL kill, SENP8 block-1)
COc1ccccc1-c1nnc(SCC(=O)NNC(=O)c2ccccc2F)n1C	none (no result: PPC-1+TRAIL kill)
COc1ccc(C(=O)OCC(=O)N2c3ccccc3CC2C)cc1S(=O)(=O)N1CCOCC1 (stereo unspecified)	none (no result: SENP6 inh, SENP7 block, PPC-1+TRAIL kill, SENP8 block-1)
COc1nc(Nc2nc3ccccc3c(=O)[nH]2)nc2ccc(C)cc12	PPC-1+TRAIL kill 51 | PPC-1 tox 51
Cc1cc(C)cc(NC(=O)C(=O)NCCCN2CCCC2=O)c1	none (no result: PPC-1+TRAIL kill)
Cc1ccccc1NC(=O)C1CCCN1S(=O)(=O)c1ccccc1C(F)(F)F (stereo unspecified)	none (no result: PPC-1+TRAIL kill)
CC(C)N(C(=O)[C@H]1C[C@H](CC(=O)NCCCn2ccnc2)C(=O)N2CCc3c([nH]c4ccc(Cl)cc34)[C@]12C)C(C)C	none (no result: SENP6 inh, PPC-1+TRAIL kill, SENP8 block-1)
COc1cccc(S(=O)(=O)N(C)C[C@H]2OCc3cn(nn3)CCCC(=O)N([C@@H](C)CO)C[C@@H]2C)c1	none (no result: SENP6 inh, SENP7 block, PPC-1+TRAIL kill, SENP8 block-1)
O=[N+]([O-])c1ccc(N/N=C/c2ccc(O)c(O)c2O)c(S(=O)(=O)N2CCOCC2)c1	SENP8 block-2 90 | PPC-1 tox inactive
O=C(N/N=C/c1cc(Br)cs1)c1ccc2c(c1)OCCO2	TRAIL sens C8 69.4, PPC-1+TRAIL kill 57.5 | PPC-1 tox 60.2
O=C(NCCc1ccccc1O)c1cc2c(cc1[N+](=O)[O-])OCO2	none (no result: SENP6 inh, SENP7 block, PPC-1+TRAIL kill, SENP8 block-1)
O=C(N/N=C/c1cc(O)ccc1[N+](=O)[O-])c1ccc2c(c1)OCCO2	TRAIL sens C8 89.5, PPC-1+TRAIL kill 80.2 | PPC-1 tox 82.7
COc1cc(SC)ccc1C(=O)Nc1nccs1	TRAIL sens C8 80.5, PPC-1+TRAIL kill 67.0 | PPC-1 tox 69.3
COC(=O)c1ccccc1NC(=O)CSc1nnc(-c2ccc(C)cc2)o1	none (no result: SENP6 inh, TRAIL sens C8, SENP7 block, SENP8 block-1, SENP8 block-2)
COC(=O)c1cccc(S(=O)(=O)N2CCC(n3nnc4cc(F)ccc43)CC2)c1	none | PPC-1 tox inactive
CCOC(=O)c1ccc(COc2ccc(C(C)C)cc2)o1	none
Cc1ccc(C#CC[N+]2(CC#Cc3ccc(C)cc3)CCCCC2)cc1	none | PPC-1 tox inactive
Cc1cc(C)c(NC(=O)COC(=O)c2ccc([N+](=O)[O-])s2)c(C)c1	none
COc1cc(CNC(=O)c2cc(C(=O)NCc3cc(OC)cc(OC)c3)n(C)n2)cc(OC)c1	none (no result: PPC-1+TRAIL kill)
